Measured values: PubChem BioAssay (Tox21)
Inconclusive results are not listed. A number with no mark means an inactive call. Active and inactive are the calls of the source. Calls follow the shape of the dose curve; as a rule, active = well fitted inhibition curve with a large enough effect in the repeat runs; inconclusive = weak or mixed curves; inactive = no such curve, though single readings can be large or run the other way.

target: Cytochrome P450 3A4 (Homo sapiens) (UniProt P08684); test: Cytochrome P450 Family 3 Subfamily A Member 4 (CYP3A4) small molecule antagonists: luciferase reporter qHTS assay (AID 1671201); conditions: P450-Glo CYP3A4 enzyme, luciferin luminescence, 1 h; series mostly up to 115 µM; activity change, negative = inhibition: at the top concentration; also: nearly all actives have a fitted effect of over 50% in size
From the text: National Center for Advancing Translational Sciences [NCATS]
U.S. Environmental Protection Agency [EPA]
National Institutes of Environmental Health Sciences [NIEHS]
National Toxicology Program [NTP]
U.S. Food and Drug Administration [FDA]
Cytochrome P450 (CYP) enzymes are membrane-bound hemeproteins that play a key role in metabolism of drugs and xenobiotics. Evaluation of the effect of chemicals on CYP isozymes is useful to minimize the adverse drug reactions and toxicities in drug development process. Tox21 chemicals were tested for their effect on CYP enzyme activities by using P450-Glo (TM) screening systems (Promega Corporation, Madison, WI). These systems provide a luminescent method containing proluciferin substrates and are converted to luciferin products by CYP isozymes. The luciferin products formed are detected with a luciferin detection reagent, and the amount of light produced is proportional to CYP activity. P450-Glo (TM) CYP3A4 screening system (Catalog. No. V9910) was used to detect the compounds that interfere in CYP3A4 activity. The positive control compound used for CYP3A4 assay is ketoconazole (Sigma-Aldrich, St. Louis, MO).
Tox21 Assay Protocol Summary:
Two ul of enzyme-substrate mix was dispensed into medium binding white/solid 1536-well plates (Greiner Bio-One North America Inc., Monroe, NC) using a BioRaptr Flying Reagent Dispenser (FRD, Beckman Coulter, Brea, CA). Compounds dissolved in DMSO and positive control (ketoconazole) were transferred to the assay plates at 23 nl using a Pintool station (Wako, San Diego, CA). The assay plates were incubated at room temperature for 10 min. Then 2 ul of NADPH regeneration solution was added to each well of the assay plates using an FRD and incubated at room temperature for 1 h. The reaction was stopped by adding 4 ul of detection reagent using an FRD and after 20 min incubation at room temperature the luminescence signal was measured using a ViewLux plate reader (Perkin Elmer, Shelton, CT). Data were expressed as relative luminescence units.
% is scaled to controls: 0 for no effect and ±100 for the full control effect; potency is read from the fitted curve at half-maximal effect.

Sequence of Cytochrome P450 3A4 (Homo sapiens) (P08684 whole entry, looked up): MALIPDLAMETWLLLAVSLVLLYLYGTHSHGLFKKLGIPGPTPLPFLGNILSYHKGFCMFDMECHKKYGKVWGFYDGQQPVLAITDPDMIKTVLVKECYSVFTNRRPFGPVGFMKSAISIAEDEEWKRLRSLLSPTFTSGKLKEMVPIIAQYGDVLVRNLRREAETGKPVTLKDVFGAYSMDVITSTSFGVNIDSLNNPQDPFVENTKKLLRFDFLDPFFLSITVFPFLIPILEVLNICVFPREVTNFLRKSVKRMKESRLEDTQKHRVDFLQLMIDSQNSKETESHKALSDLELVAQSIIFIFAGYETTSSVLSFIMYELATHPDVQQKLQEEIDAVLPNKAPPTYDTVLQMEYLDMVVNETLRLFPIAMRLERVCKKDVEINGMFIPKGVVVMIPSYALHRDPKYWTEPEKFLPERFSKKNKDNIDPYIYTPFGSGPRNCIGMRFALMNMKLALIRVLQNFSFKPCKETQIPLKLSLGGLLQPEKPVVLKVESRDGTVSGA

SMILES	activity change, negative = inhibition	Potency
COC(=O)c1ccccc1S(=O)(=O)NC(=O)Nc1nc(C)cc(C)n1	-0.337%	
ClC(Cl)(Cl)C(Cl)(Cl)Cl	10.5%	
CCCSC(=O)Cl	6.64%	
CC1=C(C(=O)O)N2C(=O)[C@@H](N)[C@H]2SC1	11.3% [at 23.6 µM]	
CCSC(=O)N(CC)C1CCCCC1	67.3%	
CC(C1CC1)C(O)(Cn1cncn1)c1ccc(Cl)cc1 (stereo not given)		0.888 µM (active)
N#Cc1ccncc1	0.57%	
O=C(NCO)NCO	5.85%	
C=C(C)[C@@H]1CC=C(C=O)CC1		35.6 µM (active)
O=C(Nc1ccccc1)N(Cc1ccc(Cl)cc1)C1CCCC1		11.2 µM (active)
c1coc(-c2nc3ccccc3[nH]2)c1	-25.7%	
Nc1cc(Cl)ccc1O		21.7 µM (active)
CCC#N	9.73%	
[As]#[In]	4.3%	
CCCCc1ccc(O)cc1	6.93%	
CCCCc1c(C)nc(NCC)[nH]c1=O	31.5%	
C#CCN1C(=O)COc2cc(F)c(N3C(=O)C4=C(CCCC4)C3=O)cc21		35.6 µM (active)
O=C(CCCN1CCC(n2c(=O)[nH]c3ccccc32)CC1)c1ccc(F)cc1	2.59% [at 52.9 µM]	
NC1=NC(=O)C(c2ccccc2)O1 (stereo not given)	22.2% [at 52.9 µM]	
CCCCOP(=O)(O)OCCCC	11.6%	

SMILES	activity change, negative = inhibition	Potency
CNC(=O)Oc1ccccc1C1OCCO1	-11.7%	
CC1(C)CON(Cc2ccccc2Cl)C1=O	26.6%	
CCCCCCI	-0.599%	
CC(CCc1ccccc1)NC(C)C(O)c1ccc(O)cc1 (stereo not given)	82.8% [at 52.9 µM]	
CC(C=O)Cc1ccc2c(c1)OCO2 (stereo not given)		11.2 µM (active)
CC1=NNC(=O)N(/N=C/c2cccnc2)C1	0.66%	
O=[N+]([O-])c1ccc(CBr)cc1	-0.589%	
NC(=O)O	5.42%	
O=C(O)C(Br)CBr (stereo not given)	-5.4%	
C[C@H]1CCC[C@H](O)CCCCCc2cc(O)cc(O)c2C(=O)O1		0.715 µM (active)
OCCSCSCCO	4.48%	
OC(c1ccccc1)(c1ccccc1)C1CCNCC1	-6.48% [at 52.9 µM]	
CCN(Cc1ccc(Cl)nc1)/C(=C/[N+](=O)[O-])NC	0.798% [at 52.9 µM]	
C=C(C)CN(CC)c1c([N+](=O)[O-])cc(C(F)(F)F)cc1[N+](=O)[O-]	-20.7%	
Oc1c(Cl)cccc1Cl	35.4%	
CCOC(=O)N(C)C(=O)CSP(=S)(OCC)OCC		2.24 µM (active)
CCOC(=O)C(c1c(O)c2ccccc2oc1=O)c1c(O)c2ccccc2oc1=O	9.98% [at 52.9 µM]	
Fc1cc(Br)ccc1CBr	2.8% [at 52.9 µM]	
c1cc2c(c(N3CCNCC3)c1)OCCO2	2.91% [at 52.9 µM]	
O=C(Nc1ccccc1)c1ccccc1I		15.9 µM (active)
